Consider 50 compounds from PubChem BioAssay AID1851 (National Center for Advancing Translational Sciences (NCATS), 2009).

Hit rate of the full screen: of about 16,000 compounds, about 4,000 (25%) were called active. Another 26% or so got no clear call; they are omitted. Calls come from the whole dose curve; as a rule, active = well fitted curve in the direction sought with a large enough effect; inconclusive = small, poorly fitted or top-dose-only effect, or effect the other way; inactive = no such curve, though single readings can be large or run the other way. Only a sample is shown.
% is set by controls: 0 for no effect and ±100 for the full control effect.

Chain of Cytochrome P450 2C9 (Homo sapiens) (P11712 whole entry, looked up): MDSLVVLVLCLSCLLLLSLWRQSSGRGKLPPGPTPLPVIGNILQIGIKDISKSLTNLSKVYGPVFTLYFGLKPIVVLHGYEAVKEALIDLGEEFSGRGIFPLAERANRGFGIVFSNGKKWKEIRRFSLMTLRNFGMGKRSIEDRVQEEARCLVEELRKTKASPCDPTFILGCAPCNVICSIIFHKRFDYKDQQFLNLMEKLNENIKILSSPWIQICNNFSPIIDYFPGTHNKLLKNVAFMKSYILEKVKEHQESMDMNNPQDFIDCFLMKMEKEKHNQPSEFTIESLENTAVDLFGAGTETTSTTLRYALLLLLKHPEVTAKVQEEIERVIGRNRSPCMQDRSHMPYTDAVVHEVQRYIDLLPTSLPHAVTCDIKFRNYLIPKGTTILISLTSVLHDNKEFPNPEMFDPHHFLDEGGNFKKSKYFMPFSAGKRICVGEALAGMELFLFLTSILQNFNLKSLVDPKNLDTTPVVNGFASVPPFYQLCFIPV

This test has as its target Cytochrome P450 2C9 (Homo sapiens) (UniProt P11712). As to the kind of experiment: Cytochrome panel assay with activity outcomes. The note with it: recombinant CYP, pro-luciferin dealkylation, luminescence, p450-cyp2c9; series mostly up to 57.1 µM.
As usually defined, the AC50 is the midpoint of the concentration-response curve, whichever way the signal moves. On to `N#Cc1c(-c2ccccc2)nc2n(c1=O)CCS2`, for which the AC50 entry is “inactive”.
As for `CC(C)(C)c1cc(C(=O)O)c(CN2CCCCC2)o1`, the AC50 entry is “inactive”.
Regarding `O[C@H](COc1ccccc1)CN1CCCCC1`, the activity, negative = inhibition is 9.06% [at 11.4 µM] (inactive).
For `O=C(OCC1CC(c2ccccc2)=NO1)c1ccc(Cl)cc1` (stereo not given), the AC50 result was “inactive”.
In the case of `O=[N+]([O-])c1ccc(N2CCCCC2)c(Cl)c1N1CCCCC1`, the AC50 was 2.24 µM (active).
Turning to `OC(COCc1ccccc1)Cn1cnc2ccccc21` (stereo not given), the AC50 is 12.6 µM (active).
As to `COc1ncc2nc(-c3cccs3)c(=O)n(Cc3ccc(F)cc3)c2n1`, the AC50 entry is “inactive”.
As for `COc1cc2c3cc1Oc1cc(ccc1O)C[C@@H]1c4c(cc(OC)c(O)c4Oc4ccc(cc4)C[C@H]3[N+](C)(C)CC2)CC[N+]1(C)C`, the activity, negative = inhibition is 4.34% [at 11.4 µM] (inactive).
In the case of `COc1cccc(Nc2ncc3nc(CCc4ccccc4)c(=O)n(Cc4cccs4)c3n2)c1`, the AC50 result was “inactive”.
Still for that read-out and setting: with `CCN1CCCC1CNC(=O)CCNC(=O)c1cc(OC)c(OC)c(OC)c1` (stereo not given) the entry was “inactive”.
With `CN(Cc1ccco1)c1ncncc1-c1cccnc1`, the activity, negative = inhibition is 10.8% [at 2.29 µM] (inactive).
Turning to `COC(=O)NCC(c1cccnc1)N1CCN(c2ccccc2OC)CC1` (stereo not given), the AC50 entry is “inactive”.
Same read-out and setting: with `Cc1ccc(NC(=O)c2ccc(NCC3CCCO3)c([N+](=O)[O-])c2)cc1Cl` (stereo not given) the figure was 1.12 µM (active).
Regarding `CCn1c(N)nc2ccccc21`, the AC50 entry is “inactive”.
For `COc1ccc(O[C@H]2C=C[C@@H](c3ccccc3)O[C@H]2COC(=O)N2CCCCC2)cc1`, the AC50 was 2.51 µM (active).
`NC[C@@H]1O[C@H](c2ccccc2)Cc2c1ccc(O)c2O`: the AC50 is 6.31 µM (active).
In the case of `COc1cccc(-c2cc(NCc3ccccc3OC)ncn2)c1`, the activity, negative = inhibition is -9.54% [at 2.29 µM] (inactive).
With `CN(C)c1ccc(-c2cncnc2NCCN2CCOCC2)cc1`, the activity, negative = inhibition is 1.82% [at 2.29 µM] (inactive).
As to `COc1ccc(OCc2nnc(SCC(=O)O)n2N)cc1`, the AC50 entry is “inactive”.
`CC(C)=CCNc1ncnc2nc[nH]c12`: the activity, negative = inhibition is -9.02% [at 11.4 µM] (inactive).
Take `Cc1ccc(C(=O)N/N=C/c2ccc([N+](=O)[O-])s2)cc1`: the AC50 result was “inactive”.
`CC(C)C1NC(=S)N(Cc2ccccc2)C1=O` (stereo not given): the AC50 is 8.91 µM (active).
For `CCCOc1ccc(C2C(=O)N(C3CCCCC3)CC(=O)N2C2CC2)cc1OC` (stereo not given), the AC50 was 10 µM (active).
On to `CN1CCN(CC(=O)N2c3ccccc3C(=O)Nc3cccnc32)CC1`, for which the AC50 result was “inactive”.
Take `CN(CCO)c1nc(N)c2c(N)nc3c(c2c1C#N)CC(=O)N3C1CCCC1`: the AC50 was 1.41 µM (active).
On to `Cc1cc(C)c2cc(CN(Cc3nnnn3Cc3ccc(F)cc3)C3CCCC3)c(=O)[nH]c2c1`, for which the AC50 is 7.08 µM (active).
Turning to `CC(=O)NC1(c2cccc(F)c2)CCN(CC(=O)NC2CCCCC2)CC1`, the AC50 result is “inactive”.
For `COc1ccc(NC(=S)Nc2ccccc2)cc1`, the activity, negative = inhibition is -15.3% [at 11.4 µM] (inactive).
As for `CC(C)NC(=O)N1CCCC2(CCN(C(=O)c3ccco3)CC2)C1`, the AC50 entry is “inactive”.
On to `CCNc1ncc2nc(-c3ccccc3)c(=O)n(Cc3cccc(OC)c3)c2n1`, for which the AC50 entry was “inactive”.
`CC1CN(C(=O)c2cc3c(s2)CCC3)CC(C)O1` (stereo not given): the AC50 result was “inactive”.
As to `COc1ccc(-c2nc3cnc(N4CCNCC4)nc3n(C3CC3)c2=O)cc1`, the AC50 was 7.94 µM (active).
On to `Cn1c(=O)c2[nH]c(/N=N\N3CCN(CCO)CC3)nc2n(C)c1=O`, for which the activity, negative = inhibition was 4.93% [at 11.4 µM] (inactive).
As for `CN(C)Cc1ccccc1-c1nc(N(C)Cc2ccco2)c2ccccc2n1`, the activity, negative = inhibition was 11.9% [at 2.29 µM] (inactive).
On the same count and under the same terms, with `O=C(O)CC[C@]1(C(=O)O)CCC(=O)c2ccccc21` the figure was -1.2% [at 11.4 µM] (inactive); with `COc1ccc(CNc2ccnc(-c3ccccc3Cl)n2)c(OC)c1`, -11.5% [at 2.29 µM] (inactive); with `FC(F)(F)c1ccccc1-c1nc(NCCN2CCOCC2)c2ccccc2n1`, 12.6% [at 2.29 µM] (inactive).
For the compound `O=C(c1ccco1)N1CCC2(CCCN(Cc3ccccc3)C2)CC1`, the AC50 result was “inactive”.
For the compound `CN(C)Cc1ccccc1-c1ccc2ncnc(N3CCOCC3)c2c1`, the activity, negative = inhibition was 8.68% [at 2.29 µM] (inactive).
In the case of `COc1cccc2[nH]c3c(N4CC(C)CC(C)C4)ncnc3c12` (stereo not given), the concentration at half-maximal activity (AC50) was 10 µM (active).
Consider `CC(=O)n1c(COS(C)(=O)=O)nc2ccccc21`, for which the activity, negative = inhibition is -7.23% [at 11.4 µM] (inactive).
Same read-out and setting: with `CN(C)C(=O)c1ccc(-c2cncnc2-n2ccnc2)cc1` the figure was 12.6% [at 2.29 µM] (inactive).
With `COc1ccc(COC(=O)N/N=C2/C[C@@H](O)[C@@H](O)[C@@H]3[C@H]4C(=O)N(c5ccc(F)cc5F)C(=O)[C@@H]4CC[C@@H]23)cc1`, the activity, negative = inhibition is -15.8% [at 11.4 µM] (inactive).
In the case of `COc1cc(CNC(=O)CCCC/C=C\C(C)C)ccc1O`, the AC50 was 2 µM (active).
Same read-out and setting: with `NNC(=O)c1ccncc1` the entry was “inactive”; with `CC1CCN(CCc2nc3cc(NC(=O)NC4CCCCC4)ccc3n2C)CC1`, “inactive”.
Still for that read-out and setting: the same measure for `Cc1sc(NC(=O)C2C3CCC(O3)C2C(=O)O)c(C(=O)OC(C)C)c1-c1ccc(Cl)cc1` (stereo not given): 14.1 µM (active).
Take `CC(C)(C)c1ccc(C2CC2C(=O)N/N=C\c2cc3ccccc3nc2Cl)cc1` (stereo not given): the AC50 was 3.55 µM (active).
Regarding `Cc1ccccc1-c1nc(NCc2cccnc2)c2ccccc2n1`, the activity, negative = inhibition was 9.82% [at 2.29 µM] (inactive).
For the compound `Cc1ccc(N2CCN(CCC(=O)O)CC2)cc1`, the activity, negative = inhibition was 10.3% [at 11.4 µM] (inactive).
